Compounds with a hit are over-represented: about 3.7% of the library has one in this group of screens.
BoNT A protease: BoNT/A light chain protease inhibitors, primary screen, biochemical, flow cytometry, MLPCN library; 360,000 compounds, 0.17% hits; inhibition, % at 10 µM; Botulinum neurotoxin type A light chain protease (Clostridium botulinum A str. ATCC 3502); multiplex microsphere protease substrate cleavage; AID 588499, 2011
MazEF act: activators of E. coli MazEF toxin-antitoxin RNase, primary screen, biochemical, fluorescence, uHTS | 350,000 compounds, 0.32% hits | Endoribonuclease toxin MazF (Escherichia coli (strain K12)), P0AE70 | FAM/BHQ RNA-DNA oligo cleavage fluorescence, 5 h | activation, % at 20 µM | AID 504720, 2011; in the data active = activation above about 50%
Target sequence (P0AE70 whole entry, looked up): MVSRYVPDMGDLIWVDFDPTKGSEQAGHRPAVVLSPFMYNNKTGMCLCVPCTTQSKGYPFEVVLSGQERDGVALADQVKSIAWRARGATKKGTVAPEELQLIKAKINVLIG
BoNT F protease: BoNT/F light chain protease inhibitors, primary screen, biochemical, flow cytometry, MLPCN library. Multiplex microsphere protease cleavage assay. inhibition, % at 10 µM. 360,000 compounds, 0.22% hits. AID 588497, 2011; in the data active = inhibition above about 35%, passing the limit was not always enough; inconclusive = no clear call, values can overlap the other calls
Autofluor counter: counter-screen for toxin protease inhibitors: compound fluorescence | fluorescence intensity (no concentration beside the values) | 360,000 compounds, 3.1% hits | compound autofluorescence counterscreen, microsphere flow cytometry; hits give high values; in the data active = fluorescence intensity above about 16000; inconclusive = no clear call, values can overlap the other calls
Anthrax LF prot: Bacillus anthracis LF protease inhibitors, primary screen, biochemical, multiplex microsphere, MLPCN library; 360,000 compounds, 0.12% hits; multiplex microsphere protease cleavage assay; inhibition, % at 10 µM; AID 588501, 2011
Numbers stand for hits; i = inactive; ? = inconclusive; nt = not tested or not shown. Rule as the data show it, unless noted: active = inhibition above about 30%; inconclusive = no clear call, values can overlap the other calls; inactive = below that.

SMILES	BoNT A protease	MazEF act	BoNT F protease	Autofluor counter	Anthrax LF prot
COc1nc(C#N)c(N2CCOCC2)o1	i	i	i	23391	i
Cc1cc(Oc2nnnn2-c2ccccc2)ccc1Cl	?	i	i	19957	i
O=C1C2CCCCN2C(=O)N1CCN1CCN(c2ccc([N+](=O)[O-])cc2)CC1 (centres undefined)	i	i	i	i	i
CC(C)(C)CC(C)(C)Nc1c(-c2ccc(O)cc2)nc2cnccn12	i	i	i	16574	i
O=C1CN(C(=O)COC(=O)Cc2ccsc2)c2ccccc2N1	?	i	i	23072	i
O=C(CCCn1c(SCC(=O)NCC2CCCO2)nc2ccccc2c1=O)NCc1ccccc1 (centres undefined)	i	i	i	22190	i
Cc1cc(C(=O)OCC(=O)NC2(C#N)CCCCC2)c(C)o1	i	i	i	i	i
CC1(C)CC(=O)C(C=NCCN2CCN(C(=O)Cc3ccc(F)cc3)CC2)=C(O)C1	i	i	i	19988	i
CCCSc1nnc(NC(=O)c2nc(SC)ncc2Cl)s1	?	i	i	19506	i
O=C1C(C=NCCCn2ccnc2)=C(O)c2ccccc21	i	i	i	i	i
CC(O)c1cccc(NC2=CC(=O)CC(C)(C)C2)c1 (centres undefined)	i	i	i	22635	i
O=C(/C=C/c1cccc(Cl)c1)Nc1ccncc1	i	i	i	21112	i
O=C(NC1CCCCC1)c1noc2c1CCCCC2	i	i	i	22953	i
CCCCN(CC)C(=O)CSc1nc2n[nH]c(C)c2c(=N)n1-c1cccc(C)c1	i	i	i	i	i
Cc1cc(Br)cn2c(Cc3ccsc3)c(-c3cccc(Br)c3)nc12	i	nt	i	i	i
Cc1cc(C)nc(NS(=O)(=O)c2ccc(N3C(=O)C4CC=C(Cl)CC4C3=O)cc2)n1 (centres undefined)	i	i	i	18775	i
Cc1ccc(NC(=O)C2CCCN2C(=O)Oc2ccccc2)cc1C (centres undefined)	i	i	i	17854	i
CCOC(=O)Cc1csc(NC(=O)c2csc(C)c2)n1	i	i	i	20408	i
COC(=O)c1ccc(NC(=O)CCS(=O)(=O)c2ccc3c(c2)NC(=O)C(C)S3)cc1 (centres undefined)	i	i	i	i	i
C=CCn1c(CCNC(=O)c2ccccc2F)nnc1SCc1nc2ccccc2c(=O)[nH]1	i	i	i	24056	i
O=c1[nH]c2cc3c(cc2cc1C(c1nnnn1C1CCCC1)N1CCSCC1)OCCO3 (centres undefined)	i	i	i	i	i
CSc1ccc(/C=N/NC(=O)CN2CCN(Cc3ccc(Cl)cc3)CC2)cc1	i	95	i	i	i
O=C(/C=C/c1c(F)cccc1Cl)Nc1ccncc1	i	i	i	i	i
COCCn1c(-c2ccc(Cl)cc2)nc2oc3cc(OC)ccc3c(=O)c2c1=O	i	i	i	i	i
O=C(c1sc2ccccc2c1Cl)N(Cc1ccccc1)C1CCS(=O)(=O)C1 (centres undefined)	nt	i	nt	nt	nt
SMILES	BoNT A protease	MazEF act	BoNT F protease	Autofluor counter	Anthrax LF prot
Cc1nn(Cc2ccccc2Cl)c(C)c1C(=O)N(C)CC(=O)Nc1cccc(F)c1	i	i	i	i	i
Cc1c(NC(=S)/C=C2\N(C)c3ccccc3C2(C)C)c(=O)n(-c2ccccc2)n1C	i	i	i	19375	i
O=C(CN1CCN(c2ccccc2F)CC1)NCc1ccccc1	i	i	i	i	i
COc1cccc(CNC(=O)CCCNC(=O)c2ccc(Cl)cc2)c1	i	i	i	i	i
CSc1ccc(NC(=O)C2(C)CCN2C(=O)c2sccc2C)cc1 (centres undefined)	i	nt	i	i	i
Cc1noc(C)c1-c1ccc(C(=O)NC2CCCCC2)c2occc12	i	nt	i	i	i
Cc1sc(NC(=O)c2ccco2)c(CN2CCN(c3ccccc3)CC2)c1C	i	i	i	20298	i
C=CCN1C(=O)C2(c3ccccc31)C1CCCC=C1C(C#N)=C(N)C2(C#N)C#N (centres undefined)	i	i	i	i	i
CC(=O)Nc1ccc(C(=O)N(C)c2ccccc2)cc1	i	i	i	i	i
O=C1C(C=NCCCN2CCCC2=O)=C(O)c2ccccc21	i	i	i	19393	i
COc1ccc(OCc2n[nH]c(=S)n2Cc2ccco2)cc1	i	i	i	i	i
COc1cc(/C=C2/N=C(C3CCCCC3)OC2=O)cc(OC)c1OC	?	i	i	20975	i
Cc1ccc(-c2csc(NC(=O)c3ccc(F)cc3)c2C(=O)O)cc1	i	i	i	i	i
COc1ccc(NC(=O)CN(c2c(C)cccc2C)S(C)(=O)=O)cc1	?	i	?	i	i
CC(=O)c1ccc(Sc2ccccc2)cc1	i	i	i	22491	i
COc1ccc(N2CCN(Cc3nc(-c4ccc(Cl)cc4Cl)no3)CC2)cc1	i	i	i	20566	i
O=C(CCC1COc2ccccc2O1)Nc1cccnc1 (centres undefined)	i	i	i	23308	i
CSc1ncccc1C(=O)NC1CCCc2c1cnn2-c1ccc(C)c(C)c1 (centres undefined)	i	i	i	i	i
Cc1cccn2c(=O)c3cc(C(=O)NC4CCCC4)sc3nc12	nt	i	nt	nt	nt
Cc1ccsc1C(=O)OCC(=O)N(C)C1CCCCC1	i	i	i	i	i
CN(C)CCCNc1cc(C(C)(C)C)nc2c(-c3ccc(Cl)cc3)cnn12	i	i	i	i	i
CCc1ccc(Nc2nnc(SCC(=O)NC(=O)CN3CCCC3=O)s2)cc1	i	i	i	i	i
CN(C)CCNC(=O)c1ccc(Cl)s1	?	i	i	17028	i
CC1=CC(=C2N=C(c3ccccc3)OC2=O)C=C(C)O1	i	306	i	i	i
COc1ccc(-n2nnnc2SCC(=O)N(C)C2CCS(=O)(=O)C2)cc1 (centres undefined)	i	i	i	i	i
SMILES	BoNT A protease	MazEF act	BoNT F protease	Autofluor counter	Anthrax LF prot
Cc1ccc(C(=O)O)cc1S(=O)(=O)N1CCOCC1	i	i	i	16552	i
COc1ccc(CNc2ncc(-c3ccccc3)n2C)cc1	i	i	?	i	i
O=C(O)c1cn(-c2ccccc2)c(=O)c2ccccc12	i	i	i	i	i
Cc1cc(Cl)cc(Br)c1OCCCN1C(=O)NC(C)(C)C1=O	i	i	i	20662	i
Cc1cccc(N2CCN(C(=O)COc3noc4nc(C)cc(C)c34)CC2C)c1 (centres undefined)	i	i	i	i	i
O=C(Nc1ccccc1C(=O)O)c1cccc(NS(=O)(=O)c2ccc(Br)cc2)c1	i	i	i	i	i
COC(=O)N/N=C/c1cc(C)n(-c2ccc(Br)cc2)c1C	i	i	?	i	31
CC(N=Cc1cccc(O)c1O)c1ccccc1 (centres undefined)	i	i	i	22938	i
Cc1nn(C)c(Oc2ccccc2)c1CCNC(=O)CCl	i	i	i	i	i
